Test results reported in PubChem BioAssay (NCATS).
Inconclusive results are not listed. Activity calls are given as the source filed them. Calls come from the whole dose curve; as a rule, active = well fitted curve in the direction sought with a large enough effect; inconclusive = small, poorly fitted or top-dose-only effect, or another doubt; inactive = no such curve, though single readings can be large; an effect the other way counts as inactive or inconclusive.

Assays:
CRL-7250 = normal cell line; experiment: Cytotoxic Profiling of Annotated Libraries Using Quantitative High-Throughput Screening (AID 1296008); conditions: Five cell lines viability, CellTiter-Glo ATP luminescence, 48-72 h; max response: active compounds read low; note: nearly all actives have a fitted effect of over 60% in size; for max response: % is set by controls: 0 for no effect and ±100 for the full control effect
Method in brief: (§1)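 Cytotoxicity was measured as CellTiter-Glo ATP luminescence, read after 10 min at room temperature. Compound treatment of the cells lasted 48 or 72 hr at 37 degrees Celsius in a qHTS format.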

HEK293 = experiment: as above; conditions: Five cell lines viability, CellTiter-Glo ATP luminescence, 48-72 h; max response: active compounds read low
Method in brief: as §1

HaCat [1] = experiment: as above; conditions: Five cell lines viability, CellTiter-Glo ATP luminescence, 48-72 h; max response: active compounds read low
Method in brief: as §1

KB-3-1 = experiment: as above; conditions: Five cell lines viability, CellTiter-Glo ATP luminescence, 48-72 h; max response: active compounds read low
Method in brief: as §1

NIH3T3 [2] = experiment: as above; conditions: Five cell lines viability, CellTiter-Glo ATP luminescence, 48-72 h; max response: active compounds read low
Method in brief: as §1

HACAT [3] = experiment: qHTS assay to identify novel small-molecules to repurpose for Merkel cell carcinoma treatment (AID 1296009); conditions: MCC and control cell lines, CellTiter-Glo viability, 72 h; at 44.8 µM (top of the series) unless noted; note: nearly all actives have a fitted effect of over 60% in size
Method in brief: (§2)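 After compound transfer in DMSO, plates were kept 72 hr at 37 degree celsius. Luminescent ATP signal from CellTiter-Glo served as viability measure, normalized against DMSO and no-cell controls.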

NIH3T3 [4] = experiment: as above; conditions: MCC and control cell lines, CellTiter-Glo viability, 72 h; at 44.8 µM (top of the series) unless noted
Method in brief: as §2

C33A = experiment: Primary qHTS to identify gynecologic anti-cancer compounds using libraries of approved drugs and bioactive compounds (AID 1345084); conditions: Gynecologic cancer cell panel viability, ATPlite luminescence, 48 h; series mostly up to 57.5 µM; note: % is set by controls: 0 for no effect and ±100 for the full control effect; nearly all actives have a fitted effect of over 55% in size
Method in brief: (§3)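 Measured: luminescence after ATPlite addition (15 min, RT). Exposure: 48 h, 37 C, 5% CO2.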

CAOV3 = experiment: as above; conditions: Gynecologic cancer cell panel viability, ATPlite luminescence, 48 h; series mostly up to 57.5 µM
Method in brief: as §3

CASKI = experiment: as above; conditions: Gynecologic cancer cell panel viability, ATPlite luminescence, 48 h; series mostly up to 57.5 µM
Method in brief: as §3

Es-2 = experiment: as above; conditions: Gynecologic cancer cell panel viability, ATPlite luminescence, 48 h; series mostly up to 57.5 µM
Method in brief: as §3

HeLa = experiment: as above; conditions: Gynecologic cancer cell panel viability, ATPlite luminescence, 48 h; series mostly up to 57.5 µM
Method in brief: as §3

Hek293T = experiment: as above; conditions: Gynecologic cancer cell panel viability, ATPlite luminescence, 48 h, control line for the selectivity index; series mostly up to 57.5 µM
Method in brief: as §3

JEG-3 = experiment: as above; conditions: Gynecologic cancer cell panel viability, ATPlite luminescence, 48 h; series mostly up to 57.5 µM
Method in brief: as §3

COc1cccc(OC)c1-c1ccc(C[C@H](NC(=O)c2c(Cl)cccc2Cl)C(=O)O)cc1
inactive: max response (CRL-7250) 1.89% | max response (HEK293) -9.99% | outcome (HaCat [1]) | outcome (KB-3-1) | outcome (NIH3T3 [2]) | outcome (HACAT [3]) | outcome (NIH3T3 [4]) | Potency (C33A) | Potency (CAOV3) | outcome (CASKI) | Potency (Es-2) | Potency (HeLa) | Potency (Hek293T) | Potency (JEG-3)

COc1cc(Nc2nc3ccccc3nc2NS(=O)(=O)c2cccc(NC(=O)c3ccc(C)c(OC)c3)c2)cc(OC)c1
inactive: max response (CRL-7250) -4.07% | max response (HEK293) -14.5% | outcome (HaCat [1]) | max response (KB-3-1) -12.1% | outcome (NIH3T3 [2]) | outcome (HACAT [3]) | outcome (NIH3T3 [4]) | Potency (C33A) | Potency (CAOV3) | outcome (CASKI) | Potency (Es-2) | Potency (HeLa) | Potency (Hek293T) | Potency (JEG-3)

COc1cc(/C=C/C(=O)OC[C@H]2O[C@@H](OC3CC(C)=C(C(=O)O)C(C)(C)C3)[C@H](O)[C@@H](O)[C@@H]2O)cc(OC)c1O (some centres not stated)
inactive: max response (CRL-7250) -3.13% | max response (HEK293) -1.71% | outcome (HaCat [1]) | outcome (KB-3-1) | outcome (NIH3T3 [2]) | outcome (HACAT [3]) inactive [at 17.4 µM] | outcome (NIH3T3 [4]) inactive [at 17.4 µM] | Potency (C33A) | Potency (CAOV3) | outcome (CASKI) | Potency (Es-2) | Potency (HeLa) | Potency (Hek293T) | Potency (JEG-3)

C/C=C/C=C/C(O)=C1/C(=O)[C@]2(C)C3/C(=C(O)/C=C/C=C/C)C(=O)C4(C)C1[C@]1(C)O[C@@]4(O)[C@@]3(C)O[C@@]12O
inactive: outcome (CRL-7250) | max response (HEK293) 2.27% | outcome (HaCat [1]) | max response (KB-3-1) 0.929% | outcome (NIH3T3 [2]) | outcome (HACAT [3]) inactive [at 17.4 µM] | outcome (NIH3T3 [4]) inactive [at 17.4 µM] | Potency (C33A) | Potency (CAOV3) | outcome (CASKI) | Potency (Es-2) | Potency (HeLa) | Potency (Hek293T) | Potency (JEG-3)

C=C1CCC2C(C)(C(=O)O)CCCC2(C)C1CC/C(C)=C\CO (configuration not stated)
inactive: max response (CRL-7250) -2.2% | max response (HEK293) -6.37% | outcome (HaCat [1]) | outcome (KB-3-1) | outcome (NIH3T3 [2]) | outcome (HACAT [3]) | outcome (NIH3T3 [4]) | Potency (C33A) | Potency (CAOV3) | outcome (CASKI) | Potency (Es-2) | Potency (HeLa) | Potency (Hek293T) | Potency (JEG-3)

O=C(O)Cc1cn([C@@H]2OC[C@@H](O[C@@H]3O[C@H](CO)[C@@H](O)[C@H](O)[C@H]3O)[C@H](O)[C@H]2O[C@@H]2O[C@H](CO)[C@@H](O)[C@H](O)[C@H]2O)c2ccccc12
inactive: max response (CRL-7250) -0.703% | max response (HEK293) 2.5% | outcome (HaCat [1]) | max response (KB-3-1) 5.94% | outcome (NIH3T3 [2]) | outcome (HACAT [3]) inactive [at 17.4 µM] | outcome (NIH3T3 [4]) inactive [at 17.4 µM] | Potency (C33A) | Potency (CAOV3) | outcome (CASKI) | Potency (Es-2) | Potency (HeLa) | Potency (Hek293T) | Potency (JEG-3)

C[C@H]1CC[C@H]2[C@@H](C=C[C@@](C)(O)[C@]2(C)C(=O)CCO)C1
inactive: outcome (CRL-7250) | max response (HEK293) 4.9% | outcome (HaCat [1]) | max response (KB-3-1) 5.8% | outcome (NIH3T3 [2]) | outcome (HACAT [3]) | outcome (NIH3T3 [4]) | Potency (C33A) | Potency (CAOV3) | outcome (CASKI) | Potency (Es-2) | Potency (HeLa) | Potency (Hek293T)

COC(=O)C1(C)CCCC2(C)c3ccc(C(C)C)cc3C(O)C(O)C12 (configuration not stated)
inactive: max response (CRL-7250) -3.44% | max response (HEK293) -25.7% | outcome (HaCat [1]) | outcome (KB-3-1) | outcome (NIH3T3 [2]) | outcome (HACAT [3]) | outcome (NIH3T3 [4]) | Potency (C33A) | Potency (CAOV3) | outcome (CASKI) | Potency (Es-2) | Potency (HeLa) | Potency (Hek293T) | Potency (JEG-3)

Cc1ccc(Nc2nnc(-c3ccc([N+](=O)[O-])cc3)o2)cc1Cl
inactive: outcome (CRL-7250) | max response (HEK293) -16.7% | outcome (HaCat [1]) | max response (KB-3-1) -2.92% | outcome (NIH3T3 [2]) | outcome (HACAT [3]) | outcome (NIH3T3 [4]) | Potency (C33A) | Potency (CAOV3) | outcome (CASKI) | Potency (Es-2) | Potency (HeLa) | Potency (Hek293T) | Potency (JEG-3)

CC(C)c1ccc2c(c1)CCC1[C@](C)(C(=O)O)CCC[C@]21C (some centres not stated)
inactive: outcome (CRL-7250) | max response (HEK293) 2.37% | outcome (HaCat [1]) | max response (KB-3-1) -0.955% | outcome (NIH3T3 [2]) | outcome (HACAT [3]) | outcome (NIH3T3 [4]) | Potency (C33A) | Potency (CAOV3) | outcome (CASKI) | Potency (Es-2) | Potency (HeLa) | Potency (Hek293T) | Potency (JEG-3)

Cc1occc(=O)c1O[C@@H]1O[C@H](COC(=O)CC(C)(O)CC(=O)O)[C@@H](O)[C@H](O)[C@H]1O (some centres not stated)
inactive: outcome (CRL-7250) | max response (HEK293) -5.53% | outcome (HaCat [1]) | outcome (KB-3-1) | outcome (NIH3T3 [2]) | outcome (HACAT [3]) inactive [at 17.4 µM] | outcome (NIH3T3 [4]) inactive [at 17.4 µM] | Potency (C33A) | Potency (CAOV3) | outcome (CASKI) | Potency (Es-2) | Potency (HeLa) | Potency (Hek293T) | Potency (JEG-3)

C/C=C(\C)C(=O)OC1CC2C(CC=C3CC(OC4CC(OC)C(OC5CC(OC)C(OC6CC(OC)C(OC7CC(OC)C(OC8CC(OC)C(OC9OC(CO)C(O)C(O)C9O)C(C)O8)C(C)O7)C(C)O6)C(C)O5)C(C)O4)CCC32C)C2(O)CCC(C(C)=O)C12C (configuration not stated)
inactive: outcome (CRL-7250) | max response (HEK293) -12.4% | outcome (HaCat [1]) | max response (KB-3-1) 8.92% | outcome (NIH3T3 [2]) | outcome (HACAT [3]) inactive [at 9.27 µM] | outcome (NIH3T3 [4]) inactive [at 9.27 µM] | activity change, negative = cytotoxicity (C33A) 4.48% [at 6.55 µM] | activity change, negative = cytotoxicity (CAOV3) -9.87% [at 6.55 µM] | activity change, negative = cytotoxicity (CASKI) -6.32% [at 6.55 µM] | activity change, negative = cytotoxicity (Es-2) 2.25% [at 6.55 µM] | activity change, negative = cytotoxicity (HeLa) 6.7% [at 6.55 µM] | activity change, negative = cytotoxicity (Hek293T) -0.353% [at 6.55 µM] | activity change, negative = cytotoxicity (JEG-3) 3.01% [at 6.55 µM]
